Consider 43 compounds from publication PMC4336329 (PLoS ONE, 2015).

Each structure is given as a SMILES string. Screen size: about 310,000 compounds; about 14,000 (4.5%) showed an effect of 50% or more. Effects have a minus sign here. The sample holds strong results, similar compounds and a random draw of the others, so the mix is not that of the screen.
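Further: peak tail current of the secondary pulse compared with the same well before compound.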

The target in the test is human ether-à-go-go-related gene (hERG) potassium channel (human, UniProt Q12809). Briefly: primary screen, population patch clamp on CHO cells stably expressing hERG; higher = less effect of the substance.
Chain of human ether-à-go-go-related gene (hERG) potassium channel (Q12809 whole entry, looked up): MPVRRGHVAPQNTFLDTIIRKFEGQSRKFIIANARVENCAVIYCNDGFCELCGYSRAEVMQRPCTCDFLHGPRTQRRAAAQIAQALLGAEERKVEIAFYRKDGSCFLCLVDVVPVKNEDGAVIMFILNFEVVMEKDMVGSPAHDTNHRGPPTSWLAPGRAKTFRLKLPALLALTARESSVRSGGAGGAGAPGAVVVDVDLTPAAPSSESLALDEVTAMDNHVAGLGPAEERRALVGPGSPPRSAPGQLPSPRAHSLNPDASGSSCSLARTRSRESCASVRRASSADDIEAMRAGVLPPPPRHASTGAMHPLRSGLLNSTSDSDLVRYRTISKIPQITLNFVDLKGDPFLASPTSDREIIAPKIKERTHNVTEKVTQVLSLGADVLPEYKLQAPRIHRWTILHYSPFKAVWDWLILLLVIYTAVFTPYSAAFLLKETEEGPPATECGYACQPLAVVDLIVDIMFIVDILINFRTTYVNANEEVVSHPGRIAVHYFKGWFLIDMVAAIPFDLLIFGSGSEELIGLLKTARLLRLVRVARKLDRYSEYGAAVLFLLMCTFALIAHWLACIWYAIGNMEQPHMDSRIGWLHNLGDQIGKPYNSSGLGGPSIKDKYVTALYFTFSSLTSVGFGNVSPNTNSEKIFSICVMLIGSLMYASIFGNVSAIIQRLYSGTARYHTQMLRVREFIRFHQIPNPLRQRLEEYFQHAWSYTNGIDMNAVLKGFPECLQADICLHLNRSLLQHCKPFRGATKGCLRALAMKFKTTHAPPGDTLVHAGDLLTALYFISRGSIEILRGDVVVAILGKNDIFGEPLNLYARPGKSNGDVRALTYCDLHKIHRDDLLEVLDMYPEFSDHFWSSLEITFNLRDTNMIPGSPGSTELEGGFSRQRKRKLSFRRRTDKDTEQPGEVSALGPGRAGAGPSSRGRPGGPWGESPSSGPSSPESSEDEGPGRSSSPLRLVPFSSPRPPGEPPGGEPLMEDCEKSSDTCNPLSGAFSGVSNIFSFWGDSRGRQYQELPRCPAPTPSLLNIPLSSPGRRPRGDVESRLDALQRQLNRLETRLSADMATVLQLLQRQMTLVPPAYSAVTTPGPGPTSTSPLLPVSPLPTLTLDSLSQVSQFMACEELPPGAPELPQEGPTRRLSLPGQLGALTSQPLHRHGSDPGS
Regarding `COc1ccc(NC(=O)c2ccccc2NC(=O)C2CC=CCC2C(=O)O)cc1` (stereo not shown), the “hERG current change (%, negative = inhibition) at 10uM” value is listed as 15.6%.

Turning to `O=C(c1ccc(F)cc1)N1C2CCC1CC(O)(c1ccc(F)cc1)C2` (stereo not shown), the “hERG current change (%, negative = inhibition) at 10uM” value was found to be -20.6%.

Regarding `COC(=O)C1=C(c2ccc(OC(F)(F)F)cc2)C[C@@H]2CC[C@H]1N2C(=O)NCC1CC1`, the “hERG current change (%, negative = inhibition) at 10uM” value is -58.6%.

For `c1ccc(Cn2ncc3c(Nc4ccccc4)ncnc32)cc1`, the “hERG current change (%, negative = inhibition) at 10uM” value is 6.01%.

For `Cc1ccc(C(=O)OCc2cn(-c3ccccc3)nn2)cc1`, the “hERG current change (%, negative = inhibition) at 10uM” value is -7.92%.

`CCN1CCC2(CC1)N=C(c1ccc(F)cc1)C(=S)N2C(=O)c1ccc(C(C)(C)C)cc1`: the “hERG current change (%, negative = inhibition) at 10uM” value was -10.8%.

Consider `CC(=O)N(\C=C/C=C/C=C1\Sc2ccccc2C1=O)c1ccccc1`, for which the “hERG current change (%, negative = inhibition) at 10uM” value is given as -3.47%.

Regarding `O=C(Cc1ccc(Cl)cc1)Nc1cccc(S(=O)(=O)Nc2ccccc2F)c1`, the “hERG current change (%, negative = inhibition) at 10uM” value was 11.9%.

As to `O=C(CN1CCN(C/C=C/c2ccccc2)CC1)NCc1ccc(Cl)cc1`, the “hERG current change (%, negative = inhibition) at 10uM” value is -78%.

Regarding `Cn1c(CN2CCN(C(=O)COc3ccccc3)CC2)nc2cc([N+](=O)[O-])ccc21`, the “hERG current change (%, negative = inhibition) at 10uM” value is -55.2%.

`COc1cccc(OC)c1OCCNCC1CSc2ccccc2O1.Cl` (stereo not shown): the “hERG current change (%, negative = inhibition) at 10uM” value is given as -53.6%.

For `CCOC(=O)N1CCN(S(=O)(=O)c2ccc(C(=O)N(CCN(CC)CC)c3nc4ccc(C)cc4s3)cc2)CC1.Cl`, the “hERG current change (%, negative = inhibition) at 10uM” value is recorded as -23.8%.

As for `COc1ccc(N2CCN(C(=O)c3cc(C)oc3C)CC2)cc1`, the “hERG current change (%, negative = inhibition) at 10uM” value is 12.7%.

Regarding `O=C(c1ccccc1F)N1CCc2ccccc21`, the “hERG current change (%, negative = inhibition) at 10uM” value is -7.14%.

Take `CCCNC(=O)CS(=O)Cc1nc(-c2ccccc2C)oc1C` (stereo not shown): the “hERG current change (%, negative = inhibition) at 10uM” value stood at 6.71%.

For the compound `COc1ccc(CCNC(=O)C23CN(Cc4ccccc4)CC2C(c2cccc([N+](=O)[O-])c2)=NO3)cc1` (stereo not shown), the “hERG current change (%, negative = inhibition) at 10uM” value came to -7.39%.

Take `O=C(O)CCCNc1cc(N2CCN(C(=O)c3ccco3)CC2)c2noc3c2c1C(=O)c1ccccc1-3`: the “hERG current change (%, negative = inhibition) at 10uM” value was determined as 19%.

`CCC1=C2CC[C@H]3C(=O)N(CC)C(=O)[C@H]3[C@H]2[C@@]2(Cc3ccccc3)C(=NCCOC)OC(=O)N2C1=O`: the “hERG current change (%, negative = inhibition) at 10uM” value is on record as 10%.

As for `O=C(O)C(=O)O.O=C(c1cccs1)N1CCN(Cc2ccncc2)CC1`, the “hERG current change (%, negative = inhibition) at 10uM” value is recorded as -5.94%.

Consider `O=C1CCC(=O)N1c1ccc(NC2CCN(Cc3ccccc3)CC2)c([N+](=O)[O-])c1`, for which the “hERG current change (%, negative = inhibition) at 10uM” value is 2.23%.

As for `Cc1ncc(CN2CCCC(C(=O)Nc3ccc(-c4ccco4)cc3)C2)cn1` (stereo not shown), the “hERG current change (%, negative = inhibition) at 10uM” value was -11.5%.

As for `CCOC(=O)N1CCN(S(=O)(=O)c2ccc(C(=O)N(CCCN(C)C)c3nc4cc(OC)ccc4s3)cc2)CC1.Cl`, the “hERG current change (%, negative = inhibition) at 10uM” value was -56.2%.

Regarding `O=C(Cn1cnc2c(nnn2Cc2ccccc2F)c1=O)N1CCN(c2ccccc2)CC1`, the “hERG current change (%, negative = inhibition) at 10uM” value is -31.2%.

For the compound `Cc1sc2c(c1C)C(c1ccc(C(C)(C)C)cc1)=NCC(=O)N2CC(=O)Nc1nccs1`, the “hERG current change (%, negative = inhibition) at 10uM” value was determined as -17.9%.

With `O=C(O)c1ccc(-c2sc(Nc3ccccc3)n[n+]2-c2ccc(F)cc2)cc1.[Cl-]`, the “hERG current change (%, negative = inhibition) at 10uM” value is 2.83%.

Regarding `Cc1c(Cl)cccc1Nc1nc(N)nc(CN2CCc3ccccc3C2)n1`, the “hERG current change (%, negative = inhibition) at 10uM” value was -33%.

Consider `O=C(Nc1cccc(-n2cccn2)c1)C1CCCN(Cc2ccccc2F)C1` (stereo not shown), for which the “hERG current change (%, negative = inhibition) at 10uM” value is reported as -30.4%.

`O=C(C[n+]1cc(-c2ccccc2)n2c1CCC2)OCc1ccccc1.[Br-]`: the “hERG current change (%, negative = inhibition) at 10uM” value is given as -15.2%.

Consider `COc1ccc(-c2cn3cc(C(F)(F)F)cc(Cl)c3n2)cc1`, for which the “hERG current change (%, negative = inhibition) at 10uM” value stood at 9.73%.

Consider `COC(=O)c1c(NC(=O)C(C)C)sc2c1CCN(Cc1ccccc1)C2.Cl`, for which the “hERG current change (%, negative = inhibition) at 10uM” value amounted to -38.4%.

For the compound `O=C(COc1ccc(Cl)cc1)N1CCCCCCC1`, the “hERG current change (%, negative = inhibition) at 10uM” value is -12.2%.

As for `CCOC(=O)c1cccc(NC(=O)COc2ccc([N+](=O)[O-])cc2)c1`, the “hERG current change (%, negative = inhibition) at 10uM” value is -68%.

As to `Cc1c(Cl)cccc1NC(=O)Nc1ccn(C)n1`, the “hERG current change (%, negative = inhibition) at 10uM” value stood at 5.52%.

In the case of `COc1ccc(CCn2c(=N)c(C(=O)NC3CCCC3)cc3c(=O)n4ccccc4nc32)cc1OC`, the “hERG current change (%, negative = inhibition) at 10uM” value was -79.2%.

For `COc1ccccc1CNCCc1ccc(F)cc1.O=C(O)C(=O)O`, the “hERG current change (%, negative = inhibition) at 10uM” value is on record as -33.8%.

Regarding `COc1ccc(C2CC(=O)C(C=NCCO)=C(O)C2)cc1OC` (stereo not shown), the “hERG current change (%, negative = inhibition) at 10uM” value amounted to 4.15%.

As for `CCc1ccc(-c2nn[nH]n2)cc1`, the “hERG current change (%, negative = inhibition) at 10uM” value is reported as 4.61%.

For the compound `CCNC(=O)/C(=C\C=C\c1ccccc1)NC(=O)c1ccc(Br)o1`, the “hERG current change (%, negative = inhibition) at 10uM” value is recorded as -18.2%.

Regarding `CN1CCN(CCCNC(=O)Cn2nc(-c3ccccc3)ccc2=O)CC1`, the “hERG current change (%, negative = inhibition) at 10uM” value is listed as 14.1%.

As to `Cc1c(Cl)cccc1-n1ccnc1SCC(=O)O`, the “hERG current change (%, negative = inhibition) at 10uM” value was determined as 18.2%.

Consider `CCc1nc2ccc(C(=O)NCCCN3CCN(c4ccccc4F)CC3)cc2nc1CC`, for which the “hERG current change (%, negative = inhibition) at 10uM” value is -49.8%.

Take `CCN1CC2=C(OC(N)=C(C#N)C2c2ccccc2)/C(=C\c2ccccc2)C1` (stereo not shown): the “hERG current change (%, negative = inhibition) at 10uM” value is recorded as -6.02%.

As to `CNC(=O)c1ccccc1NC(=O)c1cccc(S(=O)(=O)N2CCCCC2)c1`, the “hERG current change (%, negative = inhibition) at 10uM” value is recorded as -51.1%.
